We go through 87 compounds from PubChem BioAssay AID651719 (The Scripps Research Institute Molecular Screening Center, 2012).

The structures appear in SMILES notation. About 1,600 (0.44%) of roughly 360,000 compounds were called active. This excerpt belongs to a sample that is enriched for actives. Unmarked numbers belong to inactive results.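 Rule for the calls: active = inhibition above the screen-wide average plus 3 SD (cut at about 13% in these data); inactive = the rest.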

In this test the target is Galanin receptor type 3 (Homo sapiens) (UniProt O60755). As to the kind of experiment: blockers of human galanin receptor 3 – cell-based, fluorescence readout, primary screen (AID 651719).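 Note: forskolin and galanin both at EC90 stimulate the cells; cAMP rise reported by CNG channel membrane potential dye signal; 0% = forskolin plus galanin with DMSO and 100% = forskolin alone.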 The settings on record: HEK293 GalR3-CNG cAMP membrane potential fluorescence; at 3 µM; stronger effect = higher value; galR3 body fused to GalR1 C-terminus.
Galanin receptor type 3 (Homo sapiens), sequence (O60755 1-299 limits assumed): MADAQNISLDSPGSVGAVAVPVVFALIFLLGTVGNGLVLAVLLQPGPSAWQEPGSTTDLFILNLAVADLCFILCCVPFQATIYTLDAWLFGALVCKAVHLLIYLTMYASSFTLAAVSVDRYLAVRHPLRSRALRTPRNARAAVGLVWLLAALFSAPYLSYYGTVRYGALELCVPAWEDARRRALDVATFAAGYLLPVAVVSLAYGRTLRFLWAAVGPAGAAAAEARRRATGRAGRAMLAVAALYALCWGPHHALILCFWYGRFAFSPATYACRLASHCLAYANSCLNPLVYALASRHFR
Consider `COC(=O)c1c(-c2ccc(OC)cc2)c2c(c3c4ccccc4n(S(=O)(=O)c4ccc(C)cc4)c13)C(=O)N(C)C2`, for which the inhibition was -6.49%.
With `COCc1cc(N2CCN(C(=O)OC(C)(C)C)C[C@@H]2C)ccc1N1CCN(Cc2ccccc2)[C@H](C)C1` the figure was -0.36%; with `Cc1ccc2nc(CN(C)C(=O)[C@@H](Cc3ccccc3)NC(=O)[C@H]3O[C@@H](n4ccc(=O)[nH]c4=O)[C@H](O)[C@@H]3O)[nH]c2c1`, -7.44%; with `CN(C)C(=O)N1CCN(C(=O)[C@@H](Cc2ccccc2)NC(=O)[C@H]2O[C@@H](n3ccc(N)nc3=O)[C@H](O)[C@@H]2O)CC1`, -7.47%.
As to `Nc1[nH]c(C(=O)c2ccccc2)c(-c2ccc(Cl)cc2Cl)c1C(=O)c1ccccc1`, the inhibition is -7.95%.
With `COC(=O)[C@]12C[C@H](CC(=O)NCCc3ccccc3OC)C(=O)N(Cc3ccccc3)C1=C[C@H](C(C)C)O[C@@H]2C1CC1` the figure was -6.79%; with `COc1ccc(C2CC(=O)Nc3sc(=N)c4c(N)c(C#N)c(N)nc4c32)cc1OC` (configuration not stated), 64.7% (active).
With `CC(C)c1c(C(=O)N/N=C/c2ccccc2C(=O)O)nnn1-c1nonc1N` the figure was -9.07%; with `OC[C@@H]1CN(Cc2ccc(-c3ccccc3)cc2)C[C@H](n2cnc3c(NC4CCCC4)ncnc32)O1`, 27.1% (active).
With `C=CCN=C1NC(c2ccccc2)C(C(=O)OC)=C(C)N1Cc1ccc(C(F)(F)F)cc1` (configuration not stated) the figure was -6.78%.
As to `OC[C@@H]1CN(Cc2ccc(F)cc2)C[C@H](n2cnc3c(NC4CCCC4)ncnc32)O1`, the inhibition is -2.96%.
With `CN[C@H]1C[C@H]2c3[nH]c4c(-c5ccccc5)cccc4c3CCN2C(=O)[C@H]1[C@H](C)O` the figure was -8.33%.
For the compound `Cc1ccc(C)c(CN2CCC(CNC(=O)C3CCCN(c4ncnc5c4nc4n5CCCCC4)C3)CC2)c1` (configuration not stated), the inhibition is -1.9%.
With `Cc1cccc(N2CCN(C(c3ccccc3)c3nnnn3CC3CCCO3)CC2)c1C` (configuration not stated) the figure was -2.6%; with `CC(=O)c1ccc(S(=O)(=O)NCC2CCN(C(=O)C(=O)c3cccs3)CC2)cc1`, -4.03%; with `CC(C)(C)NCc1cc(Br)ccc1OC1CCCC1`, -9.54%.
With `COc1ccc(OC)c(NC(=O)CSc2nc(N)c(-c3ccccc3)c(=O)[nH]2)c1` the figure was 29.8% (active); with `COc1ccccc1-c1ccc([C@@H]2C[C@H]3[C@H](CON3C)CN2S(=O)(=O)c2cc(Cl)cc(Cl)c2)cc1`, -6.77%; with `CCc1c(C)nc(SCC(=O)NC2CCCC2)[nH]c1=O`, -6.61%.
Take `COC(=O)c1c(-c2ccc(OC)cc2)c2c(c3c4cc(OC)ccc4n(S(=O)(=O)c4ccc(F)cc4)c13)C(=O)N(C)C2`: the inhibition is -4.47%.
For `COC(=O)[C@]12C[C@H](CC(=O)NCc3ccc(C)o3)C(=O)N(CCC3=CCCCC3)C1=C[C@H](C(C)(C)C)O[C@@H]2C`, the inhibition is -7.34%.
As for `CCCn1nc(C(=O)NNC(=O)CSCC(=O)Nc2cc(C)on2)c2ccccc2c1=O`, the inhibition is 21.7% (active).
As for `O=C(Nc1ccc(CN2CCOCC2)cc1)c1cc(Cl)ccc1Cl`, the inhibition was -7.17%.
With `C=CCC1(CC=C)CCCN1C(=O)c1cc(COc2ccc(-n3cncn3)cc2)on1` the figure was 80.6% (active).
For `CCCn1nc(C(=O)NNC(=O)CCOc2ccccc2OCC)c2ccccc2c1=O`, the inhibition was -2.63%.
`CC(C)(C)C(c1nc2ccccc2[nH]1)n1c(Cc2csc3ccccc23)nc2ccccc21` (configuration not stated): the inhibition was -6.57%.
As to `O=C(C(=O)N1CCC(CNS(=O)(=O)Cc2ccccc2)CC1)c1cc2ccccc2o1`, the inhibition was -6.6%.
As for `COc1ccc(/C=C/C(=O)OCC(=O)N2CCN(S(=O)(=O)c3ccc(C)cc3C)CC2)cc1OC`, the inhibition was -2.95%.
With `CCOC(=O)Cn1c2c(n(-c3ccc(F)cc3)c1=O)C=C(c1ccccc1)[C@@H](C)C(C(=O)N(C)C1CCCCC1)=C2` the figure was -7.9%; with `Cc1ccc(F)cc1NC(=O)Cc1nn(C)c(=O)c2ccccc12`, 41.5% (active).
With `CC(=O)c1cccc(OCc2cc(C(=O)NC(C)Cc3cccnc3)no2)c1` (configuration not stated) the figure was 0.17%.
With `COc1ccc(OC)c(C(=O)NC2CCCc3c2cnn3-c2cc(C)cc(C)c2)c1` (configuration not stated) the figure was -8.72%.
Turning to `CC(=O)C1=C(C)N(Cc2ccc(Cl)cc2)C(=S)NC1c1ccc(F)cc1` (configuration not stated), the inhibition is -2.41%.
Take `O=C(NCC(=O)N(c1ccccc1)C(C(=O)NCC1CCCO1)c1ccccc1)c1cccs1` (configuration not stated): the inhibition is 0.38%.
With `CC(=O)c1ccc(NC(=O)N[C@@H](Cc2ccccc2)C(=O)O)cc1` the figure was -4.01%.
With `O=C(Cc1ncc(C(F)(F)F)cc1Cl)Nc1cccc(Br)c1` the figure was 2.24%.
Regarding `Cn1cnc([N+](=O)[O-])c1Sc1ccccc1`, the inhibition is -2.26%.
With `COc1ccc(CC(=O)Nc2ccccc2NC(=O)c2ccco2)cc1OC` the figure was -2.83%; with `CCOC(=O)CN1C(=O)C(=O)c2cc(C)ccc21`, -3.3%; with `Cn1c(CN2CCOCC2)nc2cc(NC(=O)c3ccc(Cl)cc3)ccc21`, 74.6% (active).
As for `Cc1ccc2nc(-c3ccc(CN4CCC(n5cc(-c6ccccc6)[nH]c5=O)CC4)cc3)c(-c3ccccc3)nc2c1`, the inhibition was -5.31%.
With `c1ccc(Cc2ccc(OCCn3ccnc3)cc2)cc1` the figure was 44.4% (active); with `COc1cccc(OCc2cc(C(=O)N3CCN(C(=O)c4ccco4)CC3)no2)c1`, -10.3%; with `COc1ccccc1C(=O)N1O[C@]23C=C[C@]14C[C@@H](O)CC[C@]4(C)C2CC[C@]1(C)[C@@H]([C@H](C)/C=C/[C@H](C)C(C)C)CC[C@H]13` (some centres not stated), -7.73%.
Consider `CCOC(=O)C1=C(C(=O)OCC)C2N(Cc3ccc(C#N)cc3)c3ccccc3[C@@]23C[C@@H](C(=O)OC)N(S(=O)(=O)c2ccc(F)cc2)C3=N1` (some centres not stated), for which the inhibition is -4.3%.
With `COC(=O)C1=C(C)N(Cc2ccccc2C(F)(F)F)C(=NCc2ccc(C(F)(F)F)cc2)NC1c1ccc(F)cc1` (configuration not stated) the figure was -4.63%; with `COc1ccc(C2C(C#N)=C(N)Oc3n[nH]c(C)c32)cc1CN1CCN(c2ccc(F)cc2)CC1` (configuration not stated), -5.67%.
Regarding `Cc1c(N=Nc2ccc(N(C)C)cc2)c(=O)n(-c2ccccc2)n1C`, the inhibition is 4.41%.
With `CCNC(=S)Nc1ccc(OC(F)(F)F)cc1` the figure was 13.5% (active).
Consider `Cc1c(C=O)c2ccccc2n1CC(=O)O`, for which the inhibition was 12.7% (active).
For the compound `O=C(CSc1nnc(-c2ccco2)n1CC1CCCO1)c1ccccc1` (configuration not stated), the inhibition is -2.73%.
As for `Cc1cc(N2CCN(C(=O)OC(C)(C)C)C[C@H]2C)ccc1N1CCN(Cc2ccccc2)[C@H](C)C1`, the inhibition is -6.01%.
Take `CC1(C)CC(N2CCN(C(c3ccccc3)c3ccccc3)CC2)=CC(=[N+]2CCCCC2)C1`: the inhibition is 39.8% (active).
With `COC(=O)[C@]12C[C@H](CC(=O)NCCCCc3ccccc3)C(=O)N(Cc3ccc4c(c3)OCO4)C1=C[C@H](C(C)(C)C)O[C@@H]2C` the figure was -7.85%.
With `Cc1nnc(SCC(=O)NNC(=O)c2ccc(Cl)cc2)n1CC1CCCO1` (configuration not stated) the figure was -3.6%; with `COc1ccc(N(C(=O)CNC(=O)c2ccco2)C(C(=O)NCC2CCCO2)c2ccccc2)cc1Cl` (configuration not stated), 17.1% (active).
For `CCOC(=O)N1CCN(C(=O)C[C@H]2C[C@@]3(C(=O)OC)C(=C[C@H](C4CCCC4)O[C@@H]3C)N(Cc3ccccc3)C2=O)CC1`, the inhibition was -2.22%.
With `N#Cc1cccc(C(=O)NCC2CCN(C(=O)C(=O)c3cc4ccccc4o3)CC2)c1` the figure was -3.55%; with `COC(=O)[C@]12C[C@H](CC(=O)N3CCN(C(=O)C4CC4)CC3)C(=O)N(Cc3ccc4c(c3)OCO4)C1=C[C@H](C(C)(C)C)O[C@@H]2C`, -5.6%.
With `COc1ccc(-c2csc(-c3cccs3)n2)cc1OC` the figure was 14.8% (active); with `COC(=O)C1=C(C)N(Cc2cccc(C(F)(F)F)c2)C(=NCc2cccc(C(F)(F)F)c2)NC1c1ccccc1C(F)(F)F` (configuration not stated), -1.24%; with `Cn1cnc([N+](=O)[O-])c1Sc1n[nH]c(N)n1`, -10.2%.
With `COc1ccc(CCNc2nc(C)cc(C)n2)cc1OC` the figure was -8.92%; with `C=CCN=C1NC(c2cccc(C(F)(F)F)c2)C(C(=O)OC)=C(C)N1C` (configuration not stated), -7.24%; with `C[C@@H]1ON(C)[C@H]2C[C@H]3c4cc(N5CCOCC5)ccc4CCN3C[C@@H]12`, -4.65%.
In the case of `CC(=O)N1c2ccc(S(=O)(=O)N3CCC(C(=O)N4CCN(c5ccccc5)CC4)CC3)cc2CC1C` (configuration not stated), the inhibition is 0.42%.
With `CCn1c(-c2cc(OC)ccc2OC)csc1=Nc1c(C)n(C)n(-c2ccccc2)c1=O` the figure was 12.9% (active); with `COc1cccc(CNC(=O)[C@H]2CCCN2C(=O)[C@H]2CCCN2C(=O)C2CCCCC2)c1`, -6.3%.
For `OC[C@@H]1CN(Cc2cccs2)C[C@H](n2cnc3c(NC4CCCC4)ncnc32)O1`, the inhibition is -8.57%.
With `C[C@H](CO)N1C[C@H](C)[C@@H](CN(C)C(=O)Nc2ccccc2F)OCc2cn(nn2)CCCC1=O`, the inhibition was -5.31%.
With `COC(=O)c1cccc([N+](=O)[O-])c1CS(=O)(=O)c1ccc(C)cc1` the figure was 13.8% (active); with `COc1ccc(C(C)(O)c2nc(-c3ccc(C)c(C)c3)cs2)cc1` (configuration not stated), -5.12%.
As to `O=C(CC(c1ccccc1)c1ccccc1)NCC(O)c1ccc([N+](=O)[O-])cc1` (configuration not stated), the inhibition is -3.68%.
For the compound `CC[C@H](C)[C@H]1CNC(=O)C(=O)N1CC1CCN(CCc2ccc(OC)c(OC)c2)CC1`, the inhibition was 1.44%.
With `O=C(CCc1ccccc1)Nc1nn[nH]n1` the figure was -3.85%; with `CC(C)[C@H]1COCCS(=O)(=O)N1Cc1ccccc1-c1cccc2c1sc1ccccc12`, -3.29%.
Consider `CCCNC(=O)C1(C)CCN1C(=O)Cc1ccc(-c2ccccc2)cc1` (configuration not stated), for which the inhibition was -4.21%.
With `COc1cccc(NC(=O)N(C)C[C@@H]2OCc3cn(nn3)CCCC(=O)N([C@@H](C)CO)C[C@H]2C)c1` the figure was -0.11%; with `CC(C)CNc1cccc2c1S(=O)(=O)N[C@H](C)CO2`, -4.46%; with `COc1ccc(-c2[nH]nc3c2C(c2ccncc2)C(C#N)=C(N)O3)cc1` (configuration not stated), 16.3% (active).
With `CC1CCN(C(=O)c2ncn3c2C(=O)N[C@@H](C)C3)CC1` the figure was -3.89%.
For `COC(=O)Cc1ccc(OCC(=O)Nc2ccc(OC(F)(F)F)cc2)cc1`, the inhibition is 0.64%.
With `CSc1ccc(Oc2cccc3c2S(=O)(=O)N([C@H](C)c2ccccc2)C[C@@H](COCc2ccccc2)O3)cc1C` the figure was -3.93%; with `COc1cc(C(=O)Nn2c(CC(C)C)nc3ccccc3c2=O)cc(OC)c1OC`, -0.49%; with `N#Cc1c(N)nc2c3c(sc(=N)c2c1N)NC(=O)CC3c1ccccc1Cl` (configuration not stated), 62.4% (active).
Take `CCOc1ccccc1C(=O)N1CCC[C@@H]1C(=O)N1CCC[C@H]1C(=O)NCc1ccccc1`: the inhibition was -4.67%.
With `COc1ccc(NS(=O)(=O)c2ccc(NC(=O)c3ccc(N(C)S(C)(=O)=O)cc3)cc2)cc1` the figure was 82.7% (active).
